Experimental data from PubChem BioAssay (NCATS).
The source made the active and inactive calls. Calls follow the shape of the full dose curve.

Biological target: Tumor susceptibility gene 101 protein (Homo sapiens) (UniProt Q99816)
Assay: qHTS Validation Assay for Iinhibitors of HIV-1 Budding by Blocking the Interaction of PTAP/TSG101 (AID 485342)
Conditions: TSG101-PTAP binding, fluorescence polarization, 4-point titration; series mostly up to 115 µM
Source text: NIH Molecular Libraries Probe Production Network [MLPCN]
NIH Chemical Genomics Center [NCGC]
PI Name: Dr. Eric Freed, NCI
Stages of the HIV-1 replication cycle, specifically virus assembly and release, provide underexploited targets for the development of novel antiviral inhibitors. The late stages of HIV-1 replication are mediated by the Gag precursor protein, Pr55Gag. Expression of Pr55Gag is both necessary and sufficient for the production of virus-like particles from Gag-expressing cells. The Gag protein hijacks key host proteins involved in endocytic machinery of the host cell to promote endosomal processing and viral budding. The budding process requires a direct interaction between a […] (PTAP) motif in the p6 domain of Gag and the cellular endosomal sorting protein known as Tsg101. In this way, the Gag PTAP motif promotes the host cells to recruit viral particles to the plasma membrane where the new viral particles are released, effectively turning the host cells into viral factories. A fluorescence anisotropy assay has been developed to quantitatively measure the PTAP-Tsg101 interaction which can be used to screen for inhibitors of this interaction.
NCGC Assay Protocol Summary:
Two uL of the Tsg101 binding domain in buffer (10 mM HEPES pH 7.5; 0.15 M NaCl, 0.01% Tween 20; 3 mM EDTA;0.1 mM TCEP) was dispensed into Greiner black MB 1536-well plates (final concentration 10 uM). Then, 23 nL of compounds or DMSO were delivered to each well using a pin tool. Finally, 2 uL of a FITC-labeled peptide containing the PTAP motif (1) in the same buffer was dispensed (50 nM final concentration) and the binding was allowed to proceed for 20 min. at r.t. Fluorescent polarization was determined using FITC excitation and polarized emission filters on a Perkin Elmer Viewlux.
Keywords: Tsg101, PTAP, Gag, HIV, fluorescent polarization, MLSMR, MLPCN, NIH Roadmap, qHTS, NCGC

Sequence of Tumor susceptibility gene 101 protein (Homo sapiens) (Q99816 whole entry, looked up): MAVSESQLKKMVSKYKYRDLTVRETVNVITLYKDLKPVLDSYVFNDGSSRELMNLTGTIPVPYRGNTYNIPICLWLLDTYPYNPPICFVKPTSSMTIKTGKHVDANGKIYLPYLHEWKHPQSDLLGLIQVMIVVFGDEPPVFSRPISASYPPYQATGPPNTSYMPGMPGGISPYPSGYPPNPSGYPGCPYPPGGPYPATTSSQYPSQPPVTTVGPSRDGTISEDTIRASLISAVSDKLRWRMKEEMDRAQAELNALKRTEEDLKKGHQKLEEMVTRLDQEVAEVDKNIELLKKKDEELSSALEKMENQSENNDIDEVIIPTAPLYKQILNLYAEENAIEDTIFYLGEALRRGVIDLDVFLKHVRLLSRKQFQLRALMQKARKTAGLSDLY

Row | Compound | outcome
1 | CNCC[C@H](Oc1ccc(C(F)(F)F)cc1)c1ccccc1 | inactive
2 | OCC1O[C@H]([S-])[C@H](O)[C@@H](O)[C@@H]1O.[Au+] (stereo not given in full) | inactive
3 | c1ccc(-c2ccccn2)nc1 | inactive
4 | CC1(C)CCC=[N+]1[O-] | inactive
5 | NC(=O)C(=O)O | inactive
6 | Cn1c(=O)c2[nH]c(-c3ccccc3)nc2n(C)c1=O | inactive
7 | CCCCC#Cc1nc(NC)c2ncn([C@@H]3O[C@H](CO)[C@@H](O)[C@H]3O)c2n1 | inactive
8 | O=Nc1ccc2oc(=O)ccc2c1 | inactive
9 | O=C(O)c1cc(=O)c2ccccc2[nH]1 | inactive
10 | NC(=S)c1ccc[n+]([C@@H]2O[C@@H](COP(=O)([O-])OP(=O)(O)OC[C@H]3O[C@@H](n4cnc5c(N)ncnc54)[C@H](OP(=O)(O)O)[C@@H]3O)C(O)C2O)c1 (stereo not given in full) | inactive
11 | OC[C@H]1O[C@@H](n2cnc3c(NC4CCCCC4)ncnc32)[C@H](O)[C@@H]1O | inactive
12 | OC[C@H]1O[C@@H](n2cnc3c(Nc4ccccc4)ncnc32)[C@H](O)[C@@H]1O | inactive
13 | O=C(/C=C/c1ccc(O)c(O)c1)OCCc1ccccc1 | inactive
14 | N#C/C(=C\c1ccc(O)c(O)c1)C(=O)NCCCc1ccccc1 | inactive
15 | CCCCCCCCCCCCCCCCCC(=O)OC(CC(=O)O)C[N+](C)(C)C (stereo not given) | inactive
16 | C[N+]1(C)CCC(OC(=O)C(c2ccccc2)c2ccccc2)CC1 | inactive
17 | Ic1ccc(N2CCN(Cc3c[nH]c4ncccc34)CC2)cc1 | inactive
18 | C[N+](C)(CCCCCC[N+](C)(C)CCCN1C(=O)c2cccc3cccc(c23)C1=O)CCCN1C(=O)c2cccc3cccc(c23)C1=O | inactive
19 | O=C1C(SCCO)=C(SCCO)C(=O)c2ccccc21 | inactive
20 | N[C@@H](CC(=O)O)C(=O)O | inactive

Row | Compound | outcome
21 | Fc1ccc(C(OCCCc2cnc[nH]2)c2ccc(F)cc2)cc1 | inactive
22 | CNC(=O)[C@H]1O[C@@H](n2cnc3c(NCc4cccc(I)c4)ncnc32)[C@H](O)[C@@H]1O | inactive
23 | O=P(O)(O)C(Cl)(Cl)P(=O)(O)O | inactive
24 | NO | inactive
25 | O=S(=O)(c1cccc2c(I)cccc12)N1CCCNCC1 | inactive
26 | C=CC(C)=C[C@@]1(C)SC(=O)C(C)=C1O | inactive
27 | CN(C)c1ccc(/C=C2\C(=O)Nc3ccccc32)cc1 | inactive
28 | C#CCN1C(C)=C(C(=O)OC)C(c2cccc([N+](=O)[O-])c2)C(C(=O)OCC)=C1C (stereo not given) | inactive
29 | CNc1ncnc2c1ncn2[C@@H]1O[C@H](CO)[C@@H](O)[C@H]1O | inactive
30 | Clc1ccc(N2CCN(Cc3cc4ccccn4n3)CC2)cc1 | inactive
31 | NC(N)=NC(=O)c1nc(Cl)c(N2CCCCCC2)nc1N | inactive
32 | COc1ccc(NC(=O)/C=C/c2ccc(Cl)cc2)cc1 | inactive
33 | CSc1nc(N)c2ncn([C@@H]3O[C@H](COP(=O)(O)OP(=O)(O)OP(=O)(O)O)[C@@H](O)[C@H]3O)c2n1 | inactive
34 | CCOC(=O)C1=C(C)NC(C)=C(C(=O)OCC)C1c1c(F)c(F)c(F)c(F)c1F | inactive
35 | OCC1O[C@H](O)C(Cl)C(O)C1O (stereo not given in full) | inactive
36 | c1cnc2c(c1)ccc1cccnc12 | inactive
37 | N.N.N.N.N.N.N.N.N.N.N.N.N.N.O.O.[Ru+4].[Ru+5].[Ru+5] | inactive
38 | O=[N+]([O-])c1ccc(CSc2ncnc3c2ncn3[C@@H]2O[C@H](CO)[C@@H](O)[C@H]2O)cc1 | inactive
39 | CCCC1(C)C(C#N)(C#N)C1(C#N)C#N | inactive
40 | Nc1ncnc2c1c(I)cn2[C@@H]1C[C@H](N)[C@@H](O)[C@H]1O | inactive
